Measured values from PubChem BioAssay.
Activity calls are given as the source filed them. How the calls were made is not given here.

biological target: Pantothenate synthetase (Mycobacterium tuberculosis (strain ATCC 25618 / H37Rv)) (UniProt P9WIL5); assay: Coupled enzyme confirmation of inhibitors against recombinant Mtb PanC (AID 375); details: coupled enzyme assay; at 10 µM, stronger effect = higher value;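 further: 0% = full reaction with vehicle and 100% = no enzyme background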
Sequence (P9WIL5 whole entry, looked up): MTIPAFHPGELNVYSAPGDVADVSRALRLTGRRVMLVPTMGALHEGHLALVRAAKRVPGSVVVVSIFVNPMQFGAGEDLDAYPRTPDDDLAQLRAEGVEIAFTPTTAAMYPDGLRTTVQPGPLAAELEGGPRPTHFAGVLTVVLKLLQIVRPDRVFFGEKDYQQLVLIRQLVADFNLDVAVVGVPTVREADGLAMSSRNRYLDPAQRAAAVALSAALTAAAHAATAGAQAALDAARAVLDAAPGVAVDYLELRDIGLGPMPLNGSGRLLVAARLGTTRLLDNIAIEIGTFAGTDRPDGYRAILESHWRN

| SMILES | inhibition |
| --- | --- |
| Cc1cc(NC(=O)c2cnn3cccnc23)no1 | 3% (inactive) |
| CCOC(=O)c1nnc(-c2ccccc2)o1 | 2% (inactive) |
| Oc1ccc(-c2onc(C(F)(F)F)c2-c2cscn2)c(O)c1 | 2% (inactive) |
| COc1ccc(-n2c(Cc3cccn3C)nnc2SCC(=O)Nc2cccc(C)c2C)cc1 | 0% (inactive) |
| CCN(CC)c1ccc(-c2c(C#N)c(N)nc(OC)c2C#N)cc1 | 0% (inactive) |
| Cc1cccc(N(CC(=O)Nc2ccc(CC#N)cc2)S(C)(=O)=O)c1 | 2% (inactive) |
| CC(=O)NC(C)c1nc2ccccc2n1C(C)C (stereo not given) | 6% (inactive) |
| CSCCC(C(=O)Nc1ccc2c(c1)OCO2)N1C(=O)c2ccccc2C1=O (stereo not given) | 0% (inactive) |
| O=C(COC(=O)c1ccc(S(=O)(=O)Nc2ccccc2)cc1)NCCN1C(=O)CSC1=O | 0% (inactive) |
| CCC(C(=O)OCCN(CC)CC)c1ccccc1 (stereo not given) | 0% (inactive) |
| COc1cccc(-c2noc(C3CCCN(C(=O)Cc4ccccc4)C3)n2)c1 (stereo not given) | 0% (inactive) |
| CCn1cc(C(=O)NCc2ccco2)c(=O)c2cc(F)c(N3CCN(C(=O)c4ccco4)CC3)cc21 | 0% (inactive) |
| C/C(=C\c1ccco1)C1C(C#N)=C(N)OC2=C1C(=O)CC(C)(C)C2 (stereo not given) | 12% (inactive) |
| Fc1cccc2sc(Nc3nnc(-c4ccco4)o3)nc12 | 8% (inactive) |
| COCCn1nnnc1C(c1cc2cc(OC)ccc2[nH]c1=O)N1CCC(Cc2ccccc2)CC1 (stereo not given) | 3% (inactive) |
| O=C(NCC1CCCO1)c1ccc(N2CCCCC2)nc1 (stereo not given) | 0% (inactive) |
| CN(C)c1ccc(NC(=O)Cn2cc3c(n2)CCCC3)cc1 | 0% (inactive) |
| CC(NC(=O)c1cn(C)c2ccc(S(=O)(=O)N3CCCC3)cc2c1=O)c1ccc2c(c1)OCCO2 (stereo not given) | 0% (inactive) |
| Cc1ccc(NC2=NC3(CCCCC3)N=C(N)N2)c(C)c1 | 3% (inactive) |
| C=CCn1c(SCC(=O)Nc2ccc3c(c2)OCO3)nc2ccccc2c1=O | 2% (inactive) |

| SMILES | inhibition |
| --- | --- |
| COc1ccccc1S(=O)(=O)Cc1ccc(C(=O)N2CCOCC2)o1 | 0% (inactive) |
| O=C(CN(C1CCCCC1)S(=O)(=O)c1ccccc1)NCc1cccnc1 | 0% (inactive) |
| Cc1noc(C)c1C(=O)Nc1sc(C)c(C)c1C#N | 2% (inactive) |
| COc1cc(C2C(C#N)=C(C)NC3=C2C(=O)CC(C)(C)C3)ccc1O (stereo not given) | 0% (inactive) |
| O=C(CCN1C(=O)COc2ccccc21)N1CCN(c2ccccn2)CC1 | 0% (inactive) |
| Cc1noc(C)c1CSc1nnc2n(-c3ccccc3)c(=O)c3ccccc3n12 | 0% (inactive) |
| O=c1c2ccccc2sn1-c1ccc(S(=O)(=O)N2CCCCC2)cc1 | 0% (inactive) |
| CCOC(=O)C1CCN(Cc2c(O)ccc3ccccc23)CC1 | 1% (inactive) |
| O=C(OCC(=O)c1ccccc1Br)c1ccccn1 | 3% (inactive) |
| Cc1c(C(=O)OCc2ccccc2)[nH]c2c1C(=O)CC(c1ccco1)C2 (stereo not given) | 1% (inactive) |
| CN(C)c1ccc(CNC2CC(C)(C)NC(C)(C)C2)cc1 | 0% (inactive) |
| Cn1c(=O)c2c([nH]c(=O)n2C)n(C)c1=O | 0% (inactive) |
| COc1cc2c(cc1OC)CN(CC(=O)Nc1cccc(C)c1)CC2 | 11% (inactive) |
| CC(CCc1ccccc1)NC(=O)c1ccc(Br)o1 (stereo not given) | 0% (inactive) |
| COC(=O)C1CCN(C(=O)c2sc3nc(-c4ccc(F)cc4)cn3c2C)CC1 | 0% (inactive) |
| CC1CCN(C(=O)CSc2nnc(Cc3cc(=O)[nH]c(=O)[nH]3)n2-c2ccc(Cl)cc2)CC1 | 4% (inactive) |
| O=C(Cc1ccccc1)Nc1ccc(CN2CCOCC2)cc1 | 0% (inactive) |
| CCc1ccc(N2CC(C(=O)OCC(=O)Nc3cc(C)on3)CC2=O)cc1 (stereo not given) | 0% (inactive) |
| CCOC(=O)c1ccc2[nH]c3c(c2c1)CCCCC3=O | 0% (inactive) |
| CCOC(=O)c1cnc(-n2nc(C)cc2C)nc1Nc1cccc(C(C)=O)c1 | 0% (inactive) |
